In PubChem BioAssay (EPA / NIEHS):
Activity calls are given as the source filed them. The calls were made as follows: active = hit-call score of the fitted dose curve at least 0.9, where 1 is the maximum; inactive = score below 0.9.

Legend:
Settings in all cases: mRNA level, 48 h; actives raise or lower the signal
[1] = read-out: adenosine kinase (ADK) gene, ADK (gene 132); test: LTEA_HepaRG_ADK: Life Technologies and Expression Analysis (LTEA) Assay for adenosine kinase (ADK) gene using HepaRG (AID 2283471)
Method in brief: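 Read-out is ADK transcript level measured by qRT-PCR and normalised to three housekeeping genes. Cells are human HepaRG, dosed for 48 h at up to 100 uM in 0.5% DMSO. Gain or loss of signal is fitted against DMSO controls.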

[2] = read-out: Alpha-fetoprotein (AFP) gene, AFP (gene 174); test: LTEA_HepaRG_AFP: Life Technologies and Expression Analysis (LTEA) Assay for Alpha-fetoprotein (AFP) gene using HepaRG (AID 2283472)
Method in brief: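 qRT-PCR (Fluidigm TaqMan) readout of AFP transcript, normalized to three housekeeping genes, fitted bidirectionally against 0.5% DMSO baseline. HepaRG cells received chemicals for 48 h in serum-free induction medium, top concentration 100 uM, half-log steps.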

BCL2L11 (gene 10018) = test: LTEA_HepaRG_BCL2L11: Life Technologies and Expression Analysis (LTEA) Assay for Bcl-2 (BCL2L11) gene using HepaRG (AID 2283473)
Method in brief: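 Differentiated human HepaRG cells in serum-free induction medium were exposed in duplicate for 48 h to eight concentrations (top 100 uM, half-log steps, 0.5% DMSO). BCL2L11 mRNA was quantified by TaqMan qRT-PCR, normalized to ACTB/GAPDH/POLR2A, bidirectional fit versus DMSO.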

[3] = read-out: Apolipoprotein A-V (APOA5) gene, APOA5 (gene 116519); test: LTEA_HepaRG_APOA5: Life Technologies and Expression Analysis (LTEA) Assay for Apolipoprotein A-V (APOA5) gene using HepaRG (AID 2283474)
Method in brief: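 Differentiated human HepaRG cells were exposed in duplicate for 48 h to eight half-log concentrations from 100 uM in 0.5% DMSO. APOA5 mRNA was quantified by TaqMan qRT-PCR, normalized to ACTB, GAPDH and POLR2A, and fitted bidirectionally against DMSO.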

[4] = read-out: Apoptosis regulator Bcl-2 (Homo sapiens) (UniProt P10415); test: LTEA_HepaRG_BCL2: Life Technologies and Expression Analysis (LTEA) Assay for Bcl-2 gene using HepaRG (AID 2283475)
Method in brief: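 qRT-PCR read-out (Fluidigm TaqMan) of BCL2 transcript, normalised to three housekeeping genes, after 48 h chemical exposure of HepaRG cells; 8-point half-log series, top 100 uM, 0.5% DMSO vehicle. Gain or loss of signal fitted relative to DMSO baseline.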

[5] = read-out: Bcl-2 (BID) gene, BID (gene 637); test: LTEA_HepaRG_BID: Life Technologies and Expression Analysis (LTEA) Assay for Bcl-2 (BID) gene using HepaRG (AID 2283476)
Method in brief: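 HepaRG, 48 h exposure, 8-pt half-log series, top 100 uM, 0.5% DMSO vehicle, duplicates. Readout: BID mRNA by TaqMan qRT-PCR; housekeeping-normalized; bidirectional curve fit vs DMSO baseline.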

Caspase-3 (Homo sapiens) = Caspase-3 (Homo sapiens) (UniProt P42574); test: LTEA_HepaRG_CASP3: Life Technologies and Expression Analysis (LTEA) Assay for cysteine-aspartic acid protease (CASP3) using HepaRG (AID 2283477)
Caspase-3 (Homo sapiens), sequence (P42574 whole entry, looked up): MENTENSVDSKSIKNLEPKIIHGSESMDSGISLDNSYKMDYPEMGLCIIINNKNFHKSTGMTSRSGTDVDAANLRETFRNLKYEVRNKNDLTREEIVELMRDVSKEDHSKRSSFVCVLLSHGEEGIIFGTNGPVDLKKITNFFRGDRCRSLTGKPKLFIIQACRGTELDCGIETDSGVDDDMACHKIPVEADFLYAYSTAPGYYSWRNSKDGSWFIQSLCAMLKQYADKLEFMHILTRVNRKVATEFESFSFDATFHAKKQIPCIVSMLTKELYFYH
Method in brief: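 Differentiated human HepaRG cells in serum-free induction medium were exposed 48 h to 8-point half-log concentrations from 100 uM (0.5% DMSO vehicle). CASP3 mRNA was measured by qRT-PCR, normalised to ACTB, GAPDH and POLR2A, with bidirectional fitting against DMSO.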

[6] = read-out: Cytochrome P450 (CYP24A1), CYP24A1 (gene 1591); test: LTEA_HepaRG_CYP24A1: Life Technologies and Expression Analysis (LTEA) Assay for Cytochrome P450 (CYP24A1) using HepaRG (AID 2283478)
Method in brief: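 Differentiated HepaRG cells, pre-cultured 48 h, were exposed in duplicate for 48 h in serum-free induction medium to 8 half-log concentrations (top 100 uM, 0.5% DMSO). CYP24A1 mRNA was quantified by TaqMan qRT-PCR, normalized to ACTB/GAPDH/POLR2A, fitted bidirectionally versus DMSO.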

[7] = read-out: Cytochrome P450 (CYP1A2), CYP1A2 (gene 1544); test: LTEA_HepaRG_CYP1A2: Life Technologies and Expression Analysis (LTEA) Assay for Cytochrome P450 (CYP1A2) using HepaRG (AID 2283479)
Method in brief: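 Differentiated human HepaRG cells in serum-free induction medium were exposed in duplicate for 48 h to 8-point half-log concentrations up to 100 uM in 0.5% DMSO. CYP1A2 mRNA measured by qRT-PCR, normalized to ACTB, GAPDH, POLR2A; bidirectional fit vs DMSO.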

[8] = read-out: cysteine-aspartic acid protease (CASP8), CASP8 (gene 841); test: LTEA_HepaRG_CASP8: Life Technologies and Expression Analysis (LTEA) Assay for cysteine-aspartic acid protease (CASP8) using HepaRG (AID 2283480)
Method in brief: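 CASP8 transcript measured by TaqMan qRT-PCR with ACTB/GAPDH/POLR2A normalization, after 48 h chemical exposure of HepaRG cells in serum-free induction medium. Eight concentrations, top 100 uM, half-log steps, 0.5% DMSO vehicle; fits in both directions versus DMSO.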

[9] = read-out: Cytochrome P450 2C19 (Homo sapiens) (UniProt P33261); test: LTEA_HepaRG_CYP2C19: Life Technologies and Expression Analysis (LTEA) Assay for CYP2C19 using HepaRG (AID 2283482)
Method in brief: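 Differentiated human HepaRG cells were exposed for 48 h in serum-free induction medium to 8 concentrations (top 100 uM, half-log steps, 0.5% DMSO). CYP2C19 mRNA was measured by qRT-PCR, normalized to ACTB/GAPDH/POLR2A, and fitted bidirectionally against DMSO.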

CYP2C8 (gene 1558) = test: LTEA_HepaRG_CYP2C8: Life Technologies and Expression Analysis (LTEA) Assay for CYP2C8 using HepaRG (AID 2283483)
Method in brief: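 CYP2C8 expression measured by TaqMan qRT-PCR and normalized to three housekeeping genes. HepaRG cultures were treated for 48 h with an eight-point half-log series topping at 100 uM, vehicle 0.5% DMSO, duplicates; fitted both directions against DMSO.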

CYP2C9 (gene 1559) = test: LTEA_HepaRG_CYP2C9: Life Technologies and Expression Analysis (LTEA) Assay for CYP2C9 using HepaRG (AID 2283484)
Method in brief: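 CYP2C9 transcript level, quantified by TaqMan qRT-PCR against three housekeeping genes, was fitted bidirectionally relative to 0.5% DMSO. HepaRG cultures were treated 48 h, in duplicate, at eight half-log concentrations topping at 100 uM.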

CYP2E1 (gene 1571) = test: LTEA_HepaRG_CYP2E1: Life Technologies and Expression Analysis (LTEA) Assay for CYP2E1 using HepaRG (AID 2283485)
Method in brief: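 CYP2E1 transcript was measured by TaqMan qRT-PCR in human HepaRG cultures after 48 h chemical exposure (top 100 uM, half-log steps, 0.5% DMSO vehicle). Housekeeping-gene normalization; gain or loss fitted relative to DMSO baseline.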

CYP4A11 (gene 1579) = test: LTEA_HepaRG_CYP4A11: Life Technologies and Expression Analysis (LTEA) Assay for CYP4A11 using HepaRG (AID 2283486)
Method in brief: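 Differentiated HepaRG cells, serum-free induction medium, exposed 48 h in duplicate to 8-point half-log series from 100 uM in 0.5% DMSO. CYP4A11 mRNA measured by qRT-PCR, normalized to ACTB, GAPDH, POLR2A; bidirectional fit versus DMSO.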

[10] = read-out: Cytochrome P450 3A4 (Homo sapiens) (UniProt P08684); test: LTEA_HepaRG_CYP3A4: Life Technologies and Expression Analysis (LTEA) Assay for CYP3A4 using HepaRG (AID 2283487)
Method in brief: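 HepaRG, 48 h exposure, 8-pt CRC from 100 uM (half-log), 0.5% DMSO, duplicates; serum-free induction medium. Readout: CYP3A4 mRNA, qRT-PCR, ACTB/GAPDH/POLR2A normalization. Bidirectional fit vs DMSO.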

[11] = read-out: DNA damage-inducible transcript 3 (DDIT3), DDIT3 (gene 1649); test: LTEA_HepaRG_DDIT3: Life Technologies and Expression Analysis (LTEA) Assay for DNA damage-inducible transcript 3 (DDIT3) using HepaRG (AID 2283488)
Method in brief: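 qRT-PCR readout (Fluidigm TaqMan), housekeeping-normalized to ACTB, GAPDH, POLR2A. HepaRG cells, 48 h exposure, 8-point half-log series from 100 uM in 0.5% DMSO, duplicates. Gain or loss of signal fitted against DMSO baseline.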

[12] = read-out: Pro-epidermal growth factor (Homo sapiens) (UniProt P01133); test: LTEA_HepaRG_EGF: Life Technologies and Expression Analysis (LTEA) Assay for Epidermal growth factor (EGF) using HepaRG (AID 2283489)
Method in brief: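 Differentiated human HepaRG cells, plated 48 h then switched to serum-free induction medium, were exposed for 48 h to test chemicals (8-point half-log series, top 100 uM, 0.5% DMSO). EGF mRNA was quantified by qRT-PCR, normalized to ACTB, GAPDH, POLR2A.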

[13] = read-out: Early growth response protein 1 (EGR1) transcription factor, EGR1 (gene 1958); test: LTEA_HepaRG_EGR1: Life Technologies and Expression Analysis (LTEA) Assay for Early growth response protein 1 (EGR1) transcription factor using HepaRG (AID 2283490)
Method in brief: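 EGR1 transcript levels quantified by qRT-PCR (Fluidigm arrays) against three housekeeping genes after 48 h chemical exposure of HepaRG cells. Eight-point half-log series topping at 100 uM, 0.5% DMSO vehicle, analyzed for gain or loss.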

[14] = read-out: Cytochrome P450 (CYP2B6), CYP2B6 (gene 1555); test: LTEA_HepaRG_CYP2B6: Life Technologies and Expression Analysis (LTEA) Assay for Cytochrome P450 (CYP2B6) using HepaRG (AID 2283481)
Method in brief: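 Differentiated HepaRG cells, serum-free induction medium, exposed 48 h in duplicate to 8-point half-log concentrations from 100 uM in 0.5% DMSO. CYP2B6 mRNA by qRT-PCR, normalized to ACTB, GAPDH, POLR2A; bidirectional fit versus DMSO.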

Measured: AC50

Cytochrome P450 3A4 (Homo sapiens), sequence (P08684 whole entry, looked up): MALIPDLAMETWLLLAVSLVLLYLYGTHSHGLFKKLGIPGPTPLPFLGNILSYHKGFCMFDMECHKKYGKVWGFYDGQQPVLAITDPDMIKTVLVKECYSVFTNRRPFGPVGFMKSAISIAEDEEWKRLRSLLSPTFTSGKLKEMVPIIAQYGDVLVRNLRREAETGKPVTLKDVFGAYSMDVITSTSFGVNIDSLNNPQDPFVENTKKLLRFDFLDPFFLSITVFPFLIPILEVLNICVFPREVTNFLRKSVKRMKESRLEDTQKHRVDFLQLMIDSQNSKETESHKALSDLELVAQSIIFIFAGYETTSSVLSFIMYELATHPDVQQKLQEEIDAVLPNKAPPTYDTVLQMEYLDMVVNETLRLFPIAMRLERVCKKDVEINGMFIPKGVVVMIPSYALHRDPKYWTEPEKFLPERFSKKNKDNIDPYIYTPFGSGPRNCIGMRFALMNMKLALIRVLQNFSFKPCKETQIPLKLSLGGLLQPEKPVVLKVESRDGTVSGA
Cytochrome P450 2C19 (Homo sapiens), sequence (P33261 whole entry, looked up): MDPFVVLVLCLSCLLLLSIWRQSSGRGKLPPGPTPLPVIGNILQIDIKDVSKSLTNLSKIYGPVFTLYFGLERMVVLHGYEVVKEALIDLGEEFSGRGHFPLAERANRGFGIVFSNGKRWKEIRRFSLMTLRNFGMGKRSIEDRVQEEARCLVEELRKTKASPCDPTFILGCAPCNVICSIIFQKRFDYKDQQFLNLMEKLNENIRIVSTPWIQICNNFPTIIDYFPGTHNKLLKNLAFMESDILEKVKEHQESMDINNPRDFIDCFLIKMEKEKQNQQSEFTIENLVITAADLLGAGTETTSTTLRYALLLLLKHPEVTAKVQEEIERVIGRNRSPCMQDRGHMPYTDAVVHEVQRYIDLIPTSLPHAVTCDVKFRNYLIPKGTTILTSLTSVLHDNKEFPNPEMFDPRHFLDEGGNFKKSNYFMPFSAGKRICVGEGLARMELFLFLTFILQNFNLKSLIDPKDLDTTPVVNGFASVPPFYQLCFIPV
Apoptosis regulator Bcl-2 (Homo sapiens), sequence (P10415 whole entry, looked up): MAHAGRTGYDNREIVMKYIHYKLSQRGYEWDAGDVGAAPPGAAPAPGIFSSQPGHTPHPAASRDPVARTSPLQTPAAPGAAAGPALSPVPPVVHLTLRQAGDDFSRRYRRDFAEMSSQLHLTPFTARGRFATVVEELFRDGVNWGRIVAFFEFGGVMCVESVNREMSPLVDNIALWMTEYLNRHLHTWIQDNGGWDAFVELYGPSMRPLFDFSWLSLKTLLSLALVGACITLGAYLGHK

OCC(CO)n1cnc(-c2ccc(F)cc2)c1-c1ccnc(Oc2ccccc2)n1
active: [2] 28.4 µM | [9] 12.4 µM | CYP2E1 (gene 1571) 15.5 µM | CYP4A11 (gene 1579) 16.9 µM | [10] 3.72 µM | [13] 20.7 µM
not listed: [14]
inactive: all other assays above

CSc1ccc(Oc2ccc(S(N)(=O)=O)cc2CN(C)C)cc1C
active: [2] 75 µM | [7] 50 µM | [14] 12.1 µM | CYP2E1 (gene 1571) 47.6 µM | CYP4A11 (gene 1579) 77.5 µM | [10] 14 µM | [11] 75.2 µM
inactive: all other assays above

Oc1ccccc1O
inactive: all assays above

C=CCc1ccc(OC)c(OC)c1
active: [5] 9.92 µM
not listed: [14]
inactive: all other assays above

Nc1nc(=S)c2[nH]cnc2[nH]1
active: [2] 6.35 µM | [3] 3.48 µM | [7] 3.04 µM | [14] 5.84 µM | [9] 9.48 µM | CYP2C8 (gene 1558) 32.2 µM | CYP2C9 (gene 1559) 7.91 µM | CYP2E1 (gene 1571) 5.72 µM | CYP4A11 (gene 1579) 6.3 µM | [10] 27.6 µM | [11] 8.69 µM | [13] 7.2 µM
inactive: [1] | BCL2L11 (gene 10018) | [4] | [5] | Caspase-3 (Homo sapiens) | [6] | [8] | [12]

CC(C)COC(=O)CCCCC(=O)OCC(C)C
inactive: all assays above
